Measured values from PubChem BioAssay (NCI).
Where “and” joins values, the source holds several entries; their conditions need not be identical. Identical values can stand only once. About 83,000 compounds went through this panel and 20% of them were active in at least one assay; those are over-represented in the sample as a whole.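 Results are percent growth after 48 hours of single-concentration exposure. 100 means growth as in untreated cells, lower positive values show inhibition; negative values down to -100 show cell death.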 Calls of active or inactive are those of the source. How the source made its calls: active means growth percent below 10; inactive means the rest.

Each molecule was assayed on T-47D breast (assay: NCI-60 one-dose screen, 48 h (100 = growth as untreated, 0 = no growth, -100 = all killed)). Conditions: 10 µM unless noted.

Structure (SMILES)	growth
CCC1(NC(=O)c2cc(F)c(F)c(F)c2F)C(=O)NC(=O)N(C(C)C)C1=O (stereo not given)	214% (inactive)
O=C1NC(=O)C(=C/C=C/c2ccccc2)C(=O)N1	32.2% (inactive)
C[C@]12CCC3[C@@H](C[C@@H]4SC(Nc5ccccc5)=N[C@@]45CC(=O)CC[C@]35C)[C@@H]1CCC2=O (stereo not given in full)	-27.4% (active)
CCCCOCCOP(=O)(OCCOCCCC)OCCOCCCC	96.2% (inactive)
Cc1cc[c-]cc1.Fc1c[c-]c(-c2ccccn2)c(F)c1.N#CCC[PH+](CCC#N)c1ccccc1.[Pt+2]	29.1% (inactive)
CCN(CC)CCn1c(=O)n(C)c2ccccc21	109% (inactive)
COc1cc2c(cc1OC)[C@@H]1C(=O)c3ccc4c(c3O[C@@H]1CO2)C[C@H](C(C)C)O4	33.2% (inactive)
COC(=O)C12C3C4C1C1C2C3C41NC(=O)c1csc([C@@H](C[C@H](C(C)C)N(C)C(=O)[C@@H](NC(=O)[C@H]2CCCCN2C)C2CC2)OC(C)=O)n1 (stereo not given in full)	61.4% (inactive)
CC[C@H](CC[C@@H](C)[C@H]1CC[C@H]2[C@@H]3CC[C@H]4C[C@]5(CC[C@]4(C)[C@H]3CC[C@]12C)OO[C@](C)(C(F)(F)F)O5)C(C)C	87.9% (inactive)
CC(C)CCC1C(=O)NC(=O)NC1=O	78.6% (inactive)
CN1CCC2(CC1)C(C#N)C(=O)NC(=O)C2C#N (stereo not given)	107% (inactive)
CC(=O)c1cccc(S(=O)(=O)F)c1	110% (inactive)
ClCc1ccc(Cl)c(Cl)c1	106% (inactive)
COc1cc2c(cc1OC)-c1c3c(cc4c1[C@@H](C2)N(C)CC4)OCO3	57.4% (inactive)
C=CC[PH+](c1ccccc1)c1ccccc1.C=CC[PH+](c1ccccc1)c1ccccc1.[Pt+2].[S-]c1ncccn1.[S-]c1ncccn1	2% (active)
CC(=O)Nc1nc2c(s1)C1=CC[C@H]3[C@@H]4CC[C@H](OC(C)=O)[C@@]4(C)CC[C@@H]3[C@@]1(C)CC2	74.3% (inactive)
C[C@]12CCC(=O)C[C@@H]1CC[C@@H]1[C@@H]2CC[C@]2(C)[C@@H](OC(=O)N(CCCl)N=O)CC[C@@H]12	34% (inactive)
C[N+]1(C)CCCC1c1cccnc1 (stereo not given)	96.5% (inactive)
O=[N+]([O-])c1cc(Br)c(O)c(Br)c1	115% (inactive)
Nc1ccc(S(=O)(=O)F)cc1	96.4% (inactive)
Cc1cc(N(CCCl)CCCl)ccc1/C=N\NC(=O)c1cccnc1	57.5% (inactive) and 60.7% (inactive)
CNC(=O)O/N=C(\SC)C(=O)N(C)C	97.1% (inactive)
N#CC(C#N)=Cc1cccc(F)c1	105% (inactive)
CCC1(CCSC#N)C(=O)NC(=O)NC1=O	78.4% (inactive)

These molecules were tested on BT-549 breast in the same assay as above. Conditions: 10 µM unless noted.

Structure (SMILES)	growth
C[C@@]12CCCc3coc(c31)C(=O)c1cc3c(cc12)C(=O)C1=C(NCCS1(=O)=O)C3=O	-51.7% (active)
C=CC[PH+](c1ccccc1)c1ccccc1.C=CC[PH+](c1ccccc1)c1ccccc1.[Pt+2].[S-]c1nc2ccccc2[nH]1.[S-]c1nc2ccccc2[nH]1	-28.1% (active)
Cc1cc[c-]cc1.Fc1c[c-]c(-c2ccccn2)c(F)c1.[Pt+2].c1ccc([PH+](c2ccccc2)c2ccccn2)cc1	63.2% (inactive)
C#Cc1cccc(Nc2nc(Cl)nc3cc(NC(=O)CF)ccc23)c1	72.2% (inactive)
CC[C@H](C)[C@H](NC(=O)c1ncccn1)C(=O)N(C)[C@H](C[C@@H](OC(C)=O)c1nc(C(=O)N[C@@H](Cc2ccccc2)C[C@H](C)C(=O)OC)cs1)C(C)C	5.49% (active)
Cc1cc(Br)c([N+](=O)[O-])cc1[N+](=O)[O-]	106% (inactive)
COc1cc(C=C2C(=O)NC(=O)NC2=O)ccc1O	111% (inactive)
Oc1cc(N2CC2)c(O)cc1N1CC1	30% (inactive)
C[C@]12CCc3sc(Nc4ccc(O)cc4)nc3C1=CC[C@@H]1[C@@H]2CC[C@]2(C)C(=O)CC[C@@H]12	45.6% (inactive)
CN1CCc2cc3c(cc2C1O)OCO3 (stereo not given)	-78.9% (active) and 100% (inactive)
N#CC(NC(=O)CCl)=C(Cl)Cl	38.9% (inactive)
CC[C@@H](C)C(=O)O[C@H]1[C@H](O)[C@H]2[C@@H](CN3C[C@@H](C)CC[C@H]3[C@@]2(C)O)[C@@H]2C[C@]34O[C@]5(O)[C@@H](OC(=O)[C@@](C)(O)CC)CC[C@@]3(C)[C@@H]5[C@@H](OC(C)=O)[C@@H](OC(C)=O)[C@H]4[C@@]21O	99.7% (inactive)
CCC1(NC(=O)c2cc(F)c(F)c(F)c2F)C(=O)NC(=O)N(C(C)C)C1=O (stereo not given)	72.9% (inactive)
O=C1NC(=O)C(=C/C=C/c2ccccc2)C(=O)N1	36.6% (inactive)
C[C@]12CCC3[C@@H](C[C@@H]4SC(Nc5ccccc5)=N[C@@]45CC(=O)CC[C@]35C)[C@@H]1CCC2=O (stereo not given in full)	-19.9% (active)
CCCCOCCOP(=O)(OCCOCCCC)OCCOCCCC	114% (inactive)
Cc1cc[c-]cc1.Fc1c[c-]c(-c2ccccn2)c(F)c1.N#CCC[PH+](CCC#N)c1ccccc1.[Pt+2]	55.7% (inactive)
CCN(CC)CCn1c(=O)n(C)c2ccccc21	124% (inactive)

Structure (SMILES)	growth
COc1cc2c(cc1OC)[C@@H]1C(=O)c3ccc4c(c3O[C@@H]1CO2)C[C@H](C(C)C)O4	44.8% (inactive)
COC(=O)C12C3C4C1C1C2C3C41NC(=O)c1csc([C@@H](C[C@H](C(C)C)N(C)C(=O)[C@@H](NC(=O)[C@H]2CCCCN2C)C2CC2)OC(C)=O)n1 (stereo not given in full)	-17.2% (active)
CC[C@H](CC[C@@H](C)[C@H]1CC[C@H]2[C@@H]3CC[C@H]4C[C@]5(CC[C@]4(C)[C@H]3CC[C@]12C)OO[C@](C)(C(F)(F)F)O5)C(C)C	82.2% (inactive)
CC(C)CCC1C(=O)NC(=O)NC1=O	100% (inactive)
CN1CCC2(CC1)C(C#N)C(=O)NC(=O)C2C#N (stereo not given)	103% (inactive)
CC(=O)c1cccc(S(=O)(=O)F)c1	88.8% (inactive)
ClCc1ccc(Cl)c(Cl)c1	104% (inactive)
COc1cc2c(cc1OC)-c1c3c(cc4c1[C@@H](C2)N(C)CC4)OCO3	55.8% (inactive)
C=CC[PH+](c1ccccc1)c1ccccc1.C=CC[PH+](c1ccccc1)c1ccccc1.[Pt+2].[S-]c1ncccn1.[S-]c1ncccn1	64% (inactive)
CC(=O)Nc1nc2c(s1)C1=CC[C@H]3[C@@H]4CC[C@H](OC(C)=O)[C@@]4(C)CC[C@@H]3[C@@]1(C)CC2	39.2% (inactive)
C[C@]12CCC(=O)C[C@@H]1CC[C@@H]1[C@@H]2CC[C@]2(C)[C@@H](OC(=O)N(CCCl)N=O)CC[C@@H]12	32.9% (inactive)
C[N+]1(C)CCCC1c1cccnc1 (stereo not given)	85.3% (inactive)
O=[N+]([O-])c1cc(Br)c(O)c(Br)c1	121% (inactive)
Nc1ccc(S(=O)(=O)F)cc1	104% (inactive)
Cc1cc(N(CCCl)CCCl)ccc1/C=N\NC(=O)c1cccnc1	86% (inactive) and 78.8% (inactive)
CNC(=O)O/N=C(\SC)C(=O)N(C)C	101% (inactive)
N#CC(C#N)=Cc1cccc(F)c1	111% (inactive)
CCC1(CCSC#N)C(=O)NC(=O)NC1=O	95.3% (inactive)
